We go through 27 molecules from PubChem BioAssay AID2013 (Sanford-Burnham Center for Chemical Genomics, 2009).

Structures are written as SMILES. Values joined by “and” are separate entries in the source; they are usually repeats but may differ in a detail not shown here. Equal entries are not always repeated. Hit rate of the full screen: of about 290,000 compounds, about 370 (0.13%) were called active. The sample holds actives, similar compounds and a random draw of the others, so the mix is not that of the screen.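 Rule for the calls: active = spots per cell inhibited over 60%, with over 100 cells counted and total cytoplasm intensity under 500,000; inconclusive = wells with under 100 cells, flagged as likely toxic; inactive = the rest.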 Results with a measured potency or affinity are listed apart. A structure can be active in one record and inactive in another.

The test deals with G-protein coupled receptor 55 (Homo sapiens) (UniProt Q9Y2T6). Kind of test: inhibition of LPI-stimulated GPR55 beta-arrestin translocation – imaging, U2OS, beta-arrestin-GFP, LPI agonist, primary screen (AID 2013).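 Note: U2OS cells stably carrying GPR55 and arrestin-GFP stimulated by 5 µM LPI near EC80; imaged beta-arrestin-GFP aggregate spots per cell after agonist stimulation; plate controls were LPI-stimulated DMSO wells for no effect and DMSO wells without LPI for full effect.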 Particulars: LPI antagonism, at 10 µM, stronger effect = higher value.
G-protein coupled receptor 55 (Homo sapiens), sequence (Q9Y2T6 whole entry, looked up): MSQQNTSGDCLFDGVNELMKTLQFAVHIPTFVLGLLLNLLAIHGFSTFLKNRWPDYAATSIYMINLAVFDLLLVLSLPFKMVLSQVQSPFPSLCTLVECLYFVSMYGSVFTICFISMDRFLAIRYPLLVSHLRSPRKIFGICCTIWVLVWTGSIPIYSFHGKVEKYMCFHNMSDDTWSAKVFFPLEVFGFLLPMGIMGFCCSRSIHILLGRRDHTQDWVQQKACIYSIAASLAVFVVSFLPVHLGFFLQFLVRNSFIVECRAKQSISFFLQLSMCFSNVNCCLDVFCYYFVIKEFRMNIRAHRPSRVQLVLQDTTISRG
For orientation: inhibition means the relative decrease from the control value, in per cent. For the molecule `CC(=O)N(C(C)=O)c1nc(-c2ccccc2)cn1/N=C/c1ccccc1`, the inhibition is 7.8% (inactive).

In the case of `CCN(CC)S(=O)(=O)c1cc(C(=O)Nc2cc(C)[nH]n2)ccc1Cl`, the inhibition is 17.6% (inactive).

On to `Cc1ccccc1C(=O)NC(=S)NCCC1=CCCCC1`, for which the inhibition was 1% (inactive).

As for `c1ccc(C(c2ccccn2)c2ccccn2)cc1`, the inhibition was 1.1% (inactive).

As for `CC(=O)c1c(C)nc2ccccn12`, the inhibition was 5.4% (inactive).

As for `C#CCn1c(CCNC(=O)c2ccco2)nc2ccccc21`, the inhibition is -12.6% (inactive).

Consider `C#CCOc1c(Br)cc(/C=N/O)cc1OCC`, for which the inhibition is -2.8% (inactive).

Regarding `COc1ccc2cc(C(=O)N/N=C/c3sc4ccccc4c3O)ccc2c1`, the inhibition was 4.9% (inactive).

Take `N/C(=N\O)c1ccccc1N1CCCCC1`: the inhibition was -5% (inactive).

As for `COC(=O)c1ccc(N(CC(=O)NC2CCCCC2)C(=O)CNC(=O)c2ccco2)cc1`, the inhibition is -3.6% (inactive).

As to `COc1ccc(-c2nnn(CC(=O)NCCc3ccc(OC)c(OC)c3)n2)cc1`, the inhibition was -2.6% (inactive).

On to `N#CC(c1ccccn1)c1ncc(C(F)(F)F)cc1Cl` (configuration not stated), for which the inhibition is 3.6% (inactive).

As for `COCCN=C1N[C@@H](c2ccccc2)C(C(=O)OC)=C(C)N1Cc1ccccc1`, the inhibition was 31.4% (inactive).

Consider `O=C(COc1ccccc1F)NCC(c1ccco1)N1CCCC1` (configuration not stated), for which the inhibition is 24.1% (inactive).

As to `N[C@@H](Cc1cc(I)c(Oc2ccc(O)c(I)c2)c(I)c1)C(=O)O`, the inhibition is 6.9% (inactive) and 99.2% (active).

Consider `Cc1cc(C(F)(F)F)nc(-n2cc(-c3ccccc3)nn2)n1`, for which the inhibition is 7.4% (inactive).

Regarding `CN(CC(=O)Nc1ccccc1Oc1ccccc1)Cc1ccccc1F`, the inhibition was 80.5% (active).

For `COc1ccc(Cl)cc1C(=O)NCCN(C)C`, the inhibition is -0.9% (inactive).

In the case of `CCCCC(NC(C)=O)c1nc2ccccc2n1CCCC` (configuration not stated), the inhibition was 7.3% (inactive).

With `COc1ccc(-c2cc(C(=O)N3CCN(c4ccccc4O)CC3)c3ccccc3n2)cc1OC`, the inhibition is 13.3% (inactive).

Regarding `CN(C)CCN(Cc1ccccc1)c1nccc(N(C)C)c1C#N`, the inhibition was 7.4% (inactive).

For the molecule `Cn1cc([C@@H]2C[C@H]3CN(C4CCCC4)C(=O)[C@]34CCCN24)c(-c2ccccc2)n1`, the inhibition was -0.1% (inactive).

`Cc1ccc(-c2csc3ncnc(Oc4cccc5ccc(C)nc45)c23)cc1`: the inhibition was 3.8% (inactive).

For `Clc1ncnc2c1oc1ccccc12`, the inhibition was 26.5% (inactive).

`Cc1cccc(C(=O)N(CCc2ccccc2)Cc2ccccc2)c1[N+](=O)[O-]`: the inhibition was 14% (inactive).

As for `CCc1ccc(C(=O)COC(=O)[C@@H](NC(N)=O)[C@@H](C)CC)cc1`, the inhibition was 0.9% (inactive).

Regarding `CCOc1ccc(NC(=O)c2c[nH]n3c(=O)cc(C4CCN(C(=O)OC(C)(C)C)CC4)nc23)cc1`, the inhibition is 16.4% (inactive).
